Reference: PubChem BioAssay (NCI)
The panel holds about 79,000 compounds, 15% with a hit somewhere; the sample as a whole holds those more often. No stated cut-off is given here; in the data, active means growth inhibition above about 70%; inactive means the rest.

How the values were obtained:
[1] = NCI Yeast Anticancer Drug Screen. Data for the rad50 strain (AID 155);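 further: 0% = growth of vehicle-only cultures of the same strain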; settings: S. cerevisiae rad50 strain growth inhibition; at 50.0 µM; active compounds read high
Outline: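 Compounds were tested on a yeast strain with an engineered DNA damage repair alteration; the reported value is growth inhibition normalised to vehicle treatment.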

[2] = NCI Yeast Anticancer Drug Screen. Data for the mec2-1 strain (AID 157); settings: S. cerevisiae mec2-1 strain, at 50.0 µM, active compounds read high
Outline: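 Growth inhibition is read against vehicle-treated controls after compound exposure of the mec2-1 yeast strain, which is defective in DNA damage repair or cell cycle control.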

[3] = NCI Yeast Anticancer Drug Screen. Data for the sgs1 mgt1 strain (AID 161);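 further: 0% = growth of cultures given vehicle only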; settings: S. cerevisiae sgs1 mgt1 strain, at 50.0 µM, active compounds read high
Outline: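 Percent growth inhibition was derived by comparing compound-exposed mutant yeast with vehicle-exposed cultures. The strain carries alterations in DNA damage repair.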

[4] = NCI Yeast Anticancer Drug Screen. Data for the cln2 rad14 strain (AID 165);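 further: 0% = growth equal to vehicle treated cultures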; settings: S. cerevisiae cln2 rad14 strain, at 50.0 µM, active compounds read high
Outline: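 Growth inhibition, relative to vehicle-treated controls, is the read-out. The test organism is a yeast strain with defined genetic alterations, cln2 rad14.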

[5] = NCI Yeast Anticancer Drug Screen. Data for the bub3 strain (AID 167); settings: S. cerevisiae bub3 mutant strain, at 50.0 µM, active compounds read high
Outline: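 Growth of a checkpoint-deficient yeast mutant is measured after compound exposure. Values represent inhibition relative to vehicle.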

[6] = NCI Yeast Anticancer Drug Screen. Data for the mlh1 rad18 strain (AID 175); settings: S. cerevisiae mlh1 rad18 strain growth inhibition; at 50.0 µM; active compounds read high
Outline: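 Cells of a genetically altered yeast strain, deficient in DNA damage repair, were treated with compound. Their growth was then compared with that of vehicle-treated cultures to give inhibition.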

Measured: growth inhibition

CCN(CC)Cc1cc(Oc2ccc(O)c(CN(CC)CC)c2)ccc1O
inactive: [1] 11.1% | [2] 8.5% | [3] 3.65% | [4] -22.7% | [5] 11.6% | [6] -4.4%

C[C@@H]1C(=O)OCC2=C3C[C@@H](CC[C@@]3(C)C=CC2=O)[C@H](C)C(=O)OCC2=C3C[C@H]1CC[C@@]3(C)C=CC2=O
inactive: [1] 4.3% | [2] -3.7% | [3] -1.35% | [4] 15.7% | [5] 1.7% | [6] 20.8%

COc1ccccc1-c1nc2ccccc2c(=O)[nH]1
inactive: [1] 12.8% | [2] -25.9% | [3] -14.1% | [4] 8.5% | [5] 6.4% | [6] 2.25%

O=C(Nc1ccc(C(=O)O)cc1)Nc1cccc(F)c1
inactive: [1] 14.8% | [2] 8.35% | [3] 10.2% | [4] 14.6% | [5] 22.6% | [6] 13.8%

CCCCC(NC(=O)OCc1ccccc1)C(=O)NC(Cc1c[nH]c2ccccc12)C(=O)O (stereo not given)
inactive: [1] 37.6% | [2] 3.9% | [3] 14.7% | [4] 17.8% | [5] 0.4% | [6] 9.25%

CCOC(=O)c1ccc(N=Cc2cccs2)cc1
inactive: [1] -1.9% | [2] 28.4% | [3] 17.1% | [4] 9.5% | [5] 0% | [6] 17.4%

CC1=C(CCCO)/C(=N\O)CCC1
inactive: [1] 3.75% | [2] -1.75% | [3] -3% | [4] -30.4% | [5] 17.5% | [6] -28%

C/C(=N\NC(=O)C(N)=O)c1c(O)cc(C)oc1=O
inactive: [1] -29.1% | [2] 5.2% | [3] 11.6% | [4] -23.1% | [5] 1.8% | [6] 15.7%

CCOCC(=O)O
inactive: [1] -15.1% | [2] -1.25% | [3] 9.15% | [4] -32.2% | [5] 39.2% | [6] -1.25%

CCOC(=O)NN(C(=O)OCC)C(=C(C1=CCCCC1)N1CCOCC1)N(NC(=O)OCC)C(=O)OCC
inactive: [1] -14.4% | [2] 4.25% | [3] 3.3% | [4] 1.9% | [5] -4.8% | [6] -6.5%

O=C1CCCCC/C1=C\O
inactive: [1] 2.8% | [2] -12.1% | [3] -10.6% | [4] -11.9% | [5] -23.9% | [6] 5.15%

O=S(=O)(Nc1c(Cl)c(Cl)c(NS(=O)(=O)c2ccccc2)c(Cl)c1Cl)c1ccccc1
inactive: [1] 46.2% | [2] 0.6% | [3] 13.4% | [4] -5.6% | [5] 4.55% | [6] 15.5%

O=C(CN1CCC(O)(c2ccccc2)CC1)N1CCN(/C=C/c2ccccc2)CC1
inactive: [1] -4% | [2] -0.45% | [3] -3.75% | [4] -10.6% | [5] -0.1% | [6] 10.8%

COC(=O)CCC(=O)c1cc(OC)c2cc3ccccc3cc2c1OC
inactive: [1] 9.2% | [2] -10.4% | [3] -2.55% | [4] 5.75% | [5] -17.4% | [6] -15.6%

N#Cc1c(-c2ccccc2)cc(-c2ccccc2)n(C2OCC(O)C(O)C2O)c1=S (stereo not given)
inactive: [1] 5.1% | [2] 30.6% | [3] 31.5% | [4] -7.45% | [5] 3.15% | [6] -0.05%

CC1=NN(c2cc(Cl)c(S(=O)(=O)O)cc2Cl)C(=O)C1N=Nc1ccc(S(=O)(=O)O)cc1 (stereo not given)
inactive: [1] -6.3% | [2] -19.8% | [3] -8% | [4] 2.05% | [5] -5.8% | [6] -0.9%

C=CCNC(=S)NCc1cccc2ccccc12
inactive: [1] -3.45% | [2] 36.3% | [3] 34.1% | [4] -28.1% | [5] 32.4% | [6] 21.1%

Cc1cc2[nH]c3c(C#N)c4c(c(=O)n3c2cc1C)CCCC4
inactive: [1] 10.1% | [2] 18.5% | [3] -7% | [4] 2.75% | [5] -5.85% | [6] -22.1%

CC(C)(CN)C(=O)O
inactive: [1] -3.2% | [2] -6.95% | [3] -11.6% | [4] -17.1% | [5] -0.3% | [6] 9.75%

C=C/C=N/Nc1ccc([N+](=O)[O-])cc1[N+](=O)[O-]
inactive: [1] 2.5% | [2] 5.4% | [3] 2.2% | [4] 5.9% | [5] 2.4% | [6] -1.35%
